Most compounds without a hit are left out; they make up all but 9.5% or so of the library.
NS1 function inh = influenza NS1 inhibition | Potency, µM (top dose mostly 46.1 µM) | hit rate 0.4% among 270,000; note: actives are rising curves; nearly all actives have a fitted effect of over 50% in size
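OD600 was taken as the measure of yeast growth restored by compound in an NS1-expressing S. cerevisiae strain. Cells had been washed out of glucose medium and diluted 1:100 into galactose -URA medium, pH 6.0.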
Pf growth 48h = inhibits P. falciparum growth in the first generation, 48 h; P. falciparum luciferase growth in erythrocytes, 48 h; Potency, µM (doses to about 28.7 µM), hits mostly inhibitors; hit rate 5.9% among 310,000; active = well fitted inhibition curve with a large enough effect; inconclusive = small, poorly fitted or top-dose-only effect, or another doubt; inactive = no such curve, though single readings can be large or run the other way
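Compounds are pin-transferred into medium, infected erythrocytes (2% hematocrit, 0.1% parasitemia final) are added, and plates sit one parasite generation at 37 C in 5% CO2. Detection reagent is then added and luminescence measured.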
RE007 growth inh = less growth of the S. pombe RE007 Vpr strain | S. pombe RE007 Vpr strain, BacTiter-Glo ATP luminescence, 24 h | Potency, µM (doses to about 92.2 µM), actives largely listed as inhibitors | hit rate 0.21% among 360,000; active = well fitted falling curve with a large enough effect; inconclusive = small, poorly fitted or top-dose-only effect; inactive = no such curve, though single readings can be large or run the other way; note: nearly all actives have a fitted effect of over 50% in size
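Fission yeast RE007 carrying one integrated HIV-1 vpr copy, seeded at OD 0.01 in PMG+AL medium with 23 nL pinned compound. Grown 24 h at 30 degrees; viability read by BacTiter-Glo luminescence after 5 min.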
Pf growth 96h = P. falciparum growth inhibition at 96 hours. hit rate 6.9% among 320,000. AID 504834. P. falciparum luciferase reporter growth, 96 h. Potency, µM (doses to about 28.7 µM), usual class: inhibitors; active = well fitted inhibition curve with a large enough effect; inconclusive = small, poorly fitted or top-dose-only effect, or another doubt; inactive = no such curve, though single readings can be large or run the other way
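Parasite growth measured via integrated firefly luciferase reporter in P. falciparum. Infected erythrocytes at 2% hematocrit, 0.05% parasitemia final were treated 96 hours at 37 C under 5% CO2, and luminescence was read.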
SARS PLP yeast = blocks SARS-CoV papain-like protease in a yeast assay | S. cerevisiae expressing SARS-CoV PLpro, growth rescue | Potency, µM (highest dose often 32.9 µM), actives largely listed as activators | hit rate 0.19% among 330,000; note: nearly all actives have a fitted effect of over 55% in size
Of the large screens only hits and unclear results are named; the others gave an inactive call. Unless noted, calls come from the whole dose curve.

CC(=O)N1CCN(c2ccc(OC[C@@H]3CO[C@@](Cn4ccnc4)(c4ccc(Cl)cc4Cl)O3)cc2)CC1	Pf growth 48h inconclusive, Pf growth 96h 10.7µM (no result: NS1 function inh, RE007 growth inh, SARS PLP yeast)
CSc1cc(-c2ccccc2)n(Cc2ccccc2Cl)c(=O)c1C#N	none (no result: Pf growth 48h)
COc1ccc(CN2CCNC(=O)C2CC(=O)NCCc2cnccn2)cc1C (stereo unspecified)	Pf growth 96h 14.7µM
CCCn1c(SCC(=O)Nc2ccc3c(c2)OCO3)nc2c1c(=O)n(C)c(=O)n2C	Pf growth 96h 10µM
COC(=O)C1=C(C)NC2=C(C(=O)CCC2)C1c1cn(Cc2ccc(Br)cc2)nc1-c1ccccc1 (stereo unspecified)	Pf growth 48h 8.28µM, Pf growth 96h 13.1µM
CC(C)(CNc1ccc(C(F)(F)F)cc1[N+](=O)[O-])N1CCOCC1	Pf growth 48h 9.28µM, Pf growth 96h 5.86µM
CC(C)c1ccc(CNc2cc(N3CCCC3)ccc2[N+](=O)[O-])cc1	Pf growth 96h inconclusive
CCc1c(C)nc2ncnn2c1N1CCC(C(=O)Nc2ccc(C)cc2)CC1	Pf growth 48h inconclusive, Pf growth 96h 11.7µM
COC(=O)[C@@]1(Cc2ccc(F)cc2)[C@H]2c3cc(C(=O)N(C)C)n(CCF)c3C[C@H]2CN1C(=O)c1ccccc1	none (no result: NS1 function inh, Pf growth 48h, Pf growth 96h, SARS PLP yeast)
OC(CNCc1ccccc1F)(c1ccc(F)cc1)c1ccc(F)cc1	Pf growth 48h inconclusive, Pf growth 96h inconclusive
Cc1cc(OCC(=O)NCC(c2cccs2)N2CCOCC2)ccc1C(C)C (stereo unspecified)	Pf growth 48h inconclusive, Pf growth 96h 13µM (no result: NS1 function inh)
CCN(Cc1ccncc1)Cc1ccc(OC)cc1OC	none
CC1CCN(Cc2nc3c(c(=O)n(C)c(=O)n3C)n2CCN2CCOCC2)CC1	none (no result: Pf growth 48h, RE007 growth inh, Pf growth 96h, SARS PLP yeast)
CCCc1cc(C(N)=O)c(NC(=O)c2ccco2)s1	Pf growth 96h 0.41µM
O=C(Cc1ccccn1)c1ccc(Cl)cc1	Pf growth 48h inconclusive, RE007 growth inh inconclusive, Pf growth 96h inconclusive (no result: NS1 function inh)
CCOC(CNC(=O)c1cc2c(=O)n(CC)c3ccccc3c2s1)OCC	none
CCOc1ccc(NS(=O)(=O)c2cccc(C(=O)N3CCN(C/C=C/c4ccccc4)CC3)c2)cc1	none (no result: NS1 function inh, Pf growth 48h, Pf growth 96h, SARS PLP yeast)
Cc1ccc(C(C)C)c(OCC(=O)NCC(c2cccs2)N2CCOCC2)c1 (stereo unspecified)	Pf growth 48h 13µM, Pf growth 96h 10µM (no result: NS1 function inh)
Cc1nnc(NC(=O)c2ccc(S(=O)(=O)N3CCCCC3)cc2)s1	none (no result: NS1 function inh, Pf growth 48h, Pf growth 96h)
COC(=O)C1=C(N)N(c2ccccc2C(F)(F)F)C2=C(C(=O)CCC2)C1c1ccc2c(c1)OCO2 (stereo unspecified)	Pf growth 48h 3.7µM, Pf growth 96h 7.4µM
O=[N+]([O-])c1ccc(N2CCOCC2)cc1NC(c1ccccc1)c1ccccc1	Pf growth 48h inconclusive, Pf growth 96h 2.08µM
CC(=O)c1cccc(S(=O)(=O)N(Cc2cc3cc4c(cc3[nH]c2=O)OCCO4)CC2CCCO2)c1 (stereo unspecified)	Pf growth 96h 13.1µM
COc1ccc(S(=O)(=O)Cc2ccc(C(=O)N3CCN(c4ccccn4)CC3)o2)cc1	none (no result: Pf growth 48h)
COc1c2c(c3c(c1CCC(=O)O)OC(C)(C)C=C3)OC(C)(C)C=C2	none (no result: Pf growth 48h, RE007 growth inh, Pf growth 96h, SARS PLP yeast)
CC(=O)c1ccccc1NC(=O)c1cc(S(=O)(=O)N2CCOCC2)ccc1N1CCCC1	Pf growth 48h inconclusive, Pf growth 96h inconclusive (no result: NS1 function inh)
COC(=O)CCCC1=CC2=CC(=O)C(C)(OC(=O)c3cccs3)C(=O)C2=CN1Cc1ccco1 (stereo unspecified)	Pf growth 48h inconclusive, Pf growth 96h inconclusive
O=C(O)C1=C/C(=C(/c2ccccc2)c2cc(C(=O)O)c(O)c3ccccc23)c2ccccc2C1=O	none (no result: Pf growth 48h, RE007 growth inh, Pf growth 96h, SARS PLP yeast)
Cc1cccc(Nc2nnc(-c3ccc(N4CCOCC4)c([N+](=O)[O-])c3)c3ccccc23)c1	Pf growth 48h 12µM, Pf growth 96h inconclusive
NC1CCN(c2c(F)cc3c(=O)c(C(=O)O)cn(C4CC4)c3c2Cl)C1 (stereo unspecified)	Pf growth 48h 5.86µM, Pf growth 96h 0.738µM
C=CCNC(=O)c1oc2ccc(S(=O)(=O)N3CCC4(CC3)OCCO4)cc2c1C	Pf growth 48h inconclusive
COc1ccc(C)cc1NC(=O)CO/N=C(\N)CC(=O)NC1CCCCC1	Pf growth 48h inconclusive, Pf growth 96h inconclusive (no result: NS1 function inh)
N#Cc1c(-c2ccccc2)ccn(Cc2cccc(Cl)c2)c1=O	Pf growth 48h inconclusive, Pf growth 96h 13.1µM
COc1cc(OC)cc(C(=O)NCCCNC(=O)c2ccccn2)c1	Pf growth 96h 11.7µM
CCc1c(C)nc2ncnn2c1N1CCC(C(=O)Nc2ccccc2)CC1	Pf growth 48h inconclusive
O=C(Cc1ccccc1)N/N=C/c1ccc([N+](=O)[O-])s1	Pf growth 48h 7.38µM, Pf growth 96h 8.28µM
CCn1cc(S(=O)(=O)NCc2ccc3c(c2)OCO3)cn1	Pf growth 96h 11.7µM
Cc1cc(C)c(C)c(C(=O)CSc2nnc(-c3ccc4[nH]c(C)c(C)c4c3)o2)c1C	Pf growth 48h 13µM, Pf growth 96h inconclusive, SARS PLP yeast inconclusive
CCN(CC)S(=O)(=O)c1ccc2oc(C(=O)NCc3ccc(C)cc3)c(C)c2c1	Pf growth 48h 9.28µM (no result: Pf growth 96h)
COc1ccccc1CNS(=O)(=O)c1ccc2c(c1)NC(=O)C(C)S2 (stereo unspecified)	Pf growth 96h inconclusive
Cc1ccccc1S(=O)(=O)Cc1ccc(C(=O)N2CCN(c3cccc(C)c3C)CC2)o1	Pf growth 48h inconclusive (no result: Pf growth 96h)
CO/N=C1\CN(c2nc3c(cc2F)c(=O)c(C(=O)O)cn3C2CC2)CC1CN (stereo unspecified)	Pf growth 48h 1.9µM, Pf growth 96h 1.69µM (no result: NS1 function inh, RE007 growth inh, SARS PLP yeast)
COC(=O)C1=C(C)NC2=C(C(=O)CCC2)C1c1cccc(C)n1 (stereo unspecified)	none
Cn1nnc(NC(=O)c2ccccc2)n1	Pf growth 96h 13.1µM
CN(Cc1ccc(Cl)cc1)C(=O)c1ccc2ccccc2n1	none
COc1ccccc1CNC(=O)c1oc2ccc(S(=O)(=O)N3CCCC3)cc2c1C	Pf growth 48h 2.94µM

Bioassay records (PubChem)
